These compounds were tested against Serine/threonine-protein kinase Nek6 (Homo sapiens) (UniProt Q9HC98). Conditions: at 1 µM.
Chain of Serine/threonine-protein kinase Nek6 (Homo sapiens) (Q9HC98 whole entry): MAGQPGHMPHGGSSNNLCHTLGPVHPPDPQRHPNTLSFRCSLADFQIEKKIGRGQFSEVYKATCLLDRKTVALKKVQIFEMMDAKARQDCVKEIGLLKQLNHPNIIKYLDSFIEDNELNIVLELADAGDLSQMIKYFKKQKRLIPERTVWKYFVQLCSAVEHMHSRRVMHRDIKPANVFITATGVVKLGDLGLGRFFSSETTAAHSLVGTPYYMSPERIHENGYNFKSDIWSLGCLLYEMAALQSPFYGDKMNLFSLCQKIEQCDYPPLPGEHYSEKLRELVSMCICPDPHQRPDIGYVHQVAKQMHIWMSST

SMILES | residual activity
Nc1nc(Nc2ccc(S(N)(=O)=O)cc2)nn1C(=O)c1c(F)cccc1F | 105% (inactive)
CN(C)S(=O)(=O)c1ccc2c(c1)/C(=C/c1cc3c([nH]1)CCCC3)C(=O)N2 | 115% (inactive)
O=c1c(-c2ccc(F)cc2)c(-c2ccncc2)[nH]n1-c1ccc(Cl)cc1 | 101% (inactive)
CCCCc1c(-c2ccc(OC)cc2)[nH]c2nccnc12 | 113% (inactive)
O=C(CCCc1ccc(-c2ccccc2F)cc1)Nc1ccc(O)cc1 | 112% (inactive)
COc1ccc(CNC(=O)Nc2ncc([N+](=O)[O-])s2)cc1 | 114% (inactive)

The compounds below were run against Serine/threonine-protein kinase Nek6 (Homo sapiens) (UniProt Q9HC98). Conditions: at 10 µM.

SMILES | residual activity [%]
Nc1nc(Nc2ccc(S(N)(=O)=O)cc2)nn1C(=O)c1c(F)cccc1F | 115
NCCNc1ncc(C(N)=O)c(Nc2cccc(C(F)(F)F)c2)n1 | 111
CN(C)S(=O)(=O)c1ccc2c(c1)/C(=C/c1cc3c([nH]1)CCCC3)C(=O)N2 | 114
CCCCc1c(-c2ccc(OC)cc2)[nH]c2nccnc12 | 100
O=C(CCCc1ccc(-c2ccccc2F)cc1)Nc1ccc(O)cc1 | 127
COc1ccc(CNC(=O)Nc2ncc([N+](=O)[O-])s2)cc1 | 103

These compounds were tested against Serine/threonine-protein kinase Nek7 (Homo sapiens) (UniProt Q8TDX7). Conditions: at 1 µM.
Chain of Serine/threonine-protein kinase Nek7 (Homo sapiens) (Q8TDX7 whole entry, looked up): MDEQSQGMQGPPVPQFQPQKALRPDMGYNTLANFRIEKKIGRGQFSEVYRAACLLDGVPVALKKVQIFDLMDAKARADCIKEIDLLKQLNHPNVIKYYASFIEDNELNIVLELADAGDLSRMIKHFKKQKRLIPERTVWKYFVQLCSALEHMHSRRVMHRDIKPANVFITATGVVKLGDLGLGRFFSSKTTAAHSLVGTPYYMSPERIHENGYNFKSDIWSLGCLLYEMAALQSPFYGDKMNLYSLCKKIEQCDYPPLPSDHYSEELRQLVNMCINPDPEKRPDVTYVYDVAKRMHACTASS

SMILES | residual activity
Nc1nc(Nc2ccc(S(N)(=O)=O)cc2)nn1C(=O)c1c(F)cccc1F | 111% (inactive)
Cc1cc(C)c(/C=C2\C(=O)Nc3ccccc32)[nH]1 | 101% (inactive)
CN(C)S(=O)(=O)c1ccc2c(c1)/C(=C/c1cc3c([nH]1)CCCC3)C(=O)N2 | 111% (inactive)
N#C/C(=C\c1ccc(O)c(O)c1)C(=O)NCc1ccccc1 | 101% (inactive)

The compounds below were run against Serine/threonine-protein kinase Nek7 (Homo sapiens) (UniProt Q8TDX7). Conditions: at 10 µM.

SMILES | residual activity
Nc1nc(Nc2ccc(S(N)(=O)=O)cc2)nn1C(=O)c1c(F)cccc1F | 105% (inactive)
O=C(Nc1ccc(Cl)cc1)c1ccccc1NCc1ccncc1 | 120% (inactive)
O=C1C(Cl)=C(N2C(=O)CCC2=O)C(=O)c2ccccc21 | 96% (inactive)
CCCCc1c(-c2ccc(OC)cc2)[nH]c2nccnc12 | 112% (inactive)
O=C1Nc2ccccc2/C1=C\c1c(Cl)[nH]c2ccccc12 | 142% (inactive)
O=C(NC(NC(=S)Nc1ccc(F)c([N+](=O)[O-])c1)C(Cl)(Cl)Cl)C(c1ccccc1)c1ccccc1 (stereo not given) | 96% (inactive)
N#C/C(=C\c1ccc(O)c(O)c1)C(=O)NCc1ccccc1 | 125% (inactive)

These compounds were tested against T1, Serine/threonine-protein kinase NLK (Homo sapiens) (UniProt Q9UBE8). Conditions: at 1 µM.
T1 sequence (whole entry): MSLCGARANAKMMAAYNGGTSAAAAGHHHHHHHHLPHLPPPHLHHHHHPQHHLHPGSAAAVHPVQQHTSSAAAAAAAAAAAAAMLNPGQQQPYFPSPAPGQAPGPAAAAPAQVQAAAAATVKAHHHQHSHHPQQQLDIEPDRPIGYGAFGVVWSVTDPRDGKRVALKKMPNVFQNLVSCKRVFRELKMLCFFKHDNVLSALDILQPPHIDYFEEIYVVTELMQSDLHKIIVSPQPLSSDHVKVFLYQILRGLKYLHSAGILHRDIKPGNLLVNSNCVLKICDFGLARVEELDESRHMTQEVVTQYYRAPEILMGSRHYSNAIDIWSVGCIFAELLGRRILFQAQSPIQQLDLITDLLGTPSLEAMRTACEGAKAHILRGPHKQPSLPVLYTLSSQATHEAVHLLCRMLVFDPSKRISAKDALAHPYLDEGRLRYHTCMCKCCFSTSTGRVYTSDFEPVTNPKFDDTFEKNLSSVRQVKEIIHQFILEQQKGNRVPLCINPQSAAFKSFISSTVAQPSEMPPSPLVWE

SMILES | residual activity [%]
Nc1nc(Nc2ccc(S(N)(=O)=O)cc2)nn1C(=O)c1c(F)cccc1F | 75
O=C1Nc2ccc(Cl)cc2/C1=C/c1cc(Cl)c(O)c(Cl)c1 | 47
Cn1sc(=O)n(Cc2ccccc2)c1=O | 82
Fc1ccc(-c2nc3n(c2-c2ccncc2)CCS3)cc1 | 52
NCCNc1ncc(C(N)=O)c(Nc2cccc(C(F)(F)F)c2)n1 | 106
CN(C)S(=O)(=O)c1ccc2c(c1)/C(=C/c1cc3c([nH]1)CCCC3)C(=O)N2 | 91
O=C1C(Cl)=C(N2C(=O)CCC2=O)C(=O)c2ccccc21 | 95
O=c1c(-c2ccc(F)cc2)c(-c2ccncc2)[nH]n1-c1ccc(Cl)cc1 | 42
COc1ccc(Cl)cc1NC(=O)Nc1cc(C)nc2ccccc12 | 99
CSc1nc(-c2ccc(F)cc2)c(-c2ccnc(NC(C)c3ccccc3)c2)[nH]1 (stereo not given) | 69
CCCCc1c(-c2ccc(OC)cc2)[nH]c2nccnc12 | 83
CCN1/C(=C/C(C)=O)Sc2ccc(OC)cc21 | 76
Nc1nccc(-c2c(-c3ccc(F)cc3)ncn2C2CCNCC2)n1 | 34
O=C(CCCc1ccc(-c2ccccc2F)cc1)Nc1ccc(O)cc1 | 106
CCCCc1c(-c2ccc(O)cc2)[nH]c2nccnc12 | 88
CN([C@@H](Cc1ccc(OS(=O)(=O)c2cccc3cnccc23)cc1)C(=O)N1CCN(c2ccccc2)CC1)S(=O)(=O)c1cccc2cnccc12 | 100
NC(=O)c1cccc(-c2cc(Nc3ccc(OC(F)(F)F)cc3)ncn2)c1 | 94
O=C1NC(=O)C(c2cn(CCCO)c3ncccc23)=C1c1cnccn1 | 98
O=C(NC(NC(=S)Nc1ccc(F)c([N+](=O)[O-])c1)C(Cl)(Cl)Cl)C(c1ccccc1)c1ccccc1 (stereo not given) | 103
c1ccc(-c2cnc(Nc3ccc(OCCN4CCCC4)cc3)s2)cc1 | 112
Nc1n[nH]c2nc3ccccc3nc12 | 97
CC(C)(C)c1nc2c3ccc(F)cc3c3c(=O)[nH]ccc3c2[nH]1 | 34
O=C(c1cc2cc(O)ccc2[nH]1)c1cc2cc(O)ccc2[nH]1 | 61

These compounds were tested against T1, Serine/threonine-protein kinase NLK (Homo sapiens). Conditions: at 10 µM.

SMILES | residual activity [%]
Nc1nc(Nc2ccc(S(N)(=O)=O)cc2)nn1C(=O)c1c(F)cccc1F | 34
O=C1Nc2ccc(Cl)cc2/C1=C/c1cc(Cl)c(O)c(Cl)c1 | 15
Cn1sc(=O)n(Cc2ccccc2)c1=O | 92
Fc1ccc(-c2nc3n(c2-c2ccncc2)CCS3)cc1 | 20
NCCNc1ncc(C(N)=O)c(Nc2cccc(C(F)(F)F)c2)n1 | 81
CN(C)S(=O)(=O)c1ccc2c(c1)/C(=C/c1cc3c([nH]1)CCCC3)C(=O)N2 | 93
O=C1C(Cl)=C(N2C(=O)CCC2=O)C(=O)c2ccccc21 | 88
O=c1c(-c2ccc(F)cc2)c(-c2ccncc2)[nH]n1-c1ccc(Cl)cc1 | 12
COc1ccc(Cl)cc1NC(=O)Nc1cc(C)nc2ccccc12 | 82
CSc1nc(-c2ccc(F)cc2)c(-c2ccnc(NC(C)c3ccccc3)c2)[nH]1 (stereo not given) | 14
CCN1/C(=C/C(C)=O)Sc2ccc(OC)cc21 | 77
Nc1nccc(-c2c(-c3ccc(F)cc3)ncn2C2CCNCC2)n1 | 9
O=C1Nc2ccccc2/C1=C\c1c(Cl)[nH]c2ccccc12 | 73
O=C(CCCc1ccc(-c2ccccc2F)cc1)Nc1ccc(O)cc1 | 100
CCCCc1c(-c2ccc(O)cc2)[nH]c2nccnc12 | 59
O=c1cc(N2CCOCC2)oc2c(-c3ccccc3)cccc12 | 72
CN([C@@H](Cc1ccc(OS(=O)(=O)c2cccc3cnccc23)cc1)C(=O)N1CCN(c2ccccc2)CC1)S(=O)(=O)c1cccc2cnccc12 | 99
NC(=O)c1cccc(-c2cc(Nc3ccc(OC(F)(F)F)cc3)ncn2)c1 | 40
O=C1NC(=O)C(c2cn(CCCO)c3ncccc23)=C1c1cnccn1 | 93
O=C(NC(NC(=S)Nc1ccc(F)c([N+](=O)[O-])c1)C(Cl)(Cl)Cl)C(c1ccccc1)c1ccccc1 (stereo not given) | 101
c1ccc(-c2cnc(Nc3ccc(OCCN4CCCC4)cc3)s2)cc1 | 56
Nc1n[nH]c2nc3ccccc3nc12 | 91
CC(C)(C)c1nc2c3ccc(F)cc3c3c(=O)[nH]ccc3c2[nH]1 | 19
O=C(c1cc2cc(O)ccc2[nH]1)c1cc2cc(O)ccc2[nH]1 | 19

Source: ChEMBL document CHEMBL2218924, “A broad activity screen in support of a chemogenomic map for kinase signalling research and drug discovery” (Biochem J, 2013)
